Results: PubChem BioAssay (EPA / NIEHS)
Where “and” joins values, the source holds several entries; their conditions need not be identical. Equal entries are not always repeated. A structure can be active in one record and inactive in another. Calls of active or inactive are those of the source. Rule for the calls: active = hit-call score of the fitted dose curve at least 0.9, where 1 is the maximum; inactive = score below 0.9.

Key:
[1] = read-out: Monokine induced gamma interferon (MIG), CXCL9 (gene 4283); assay: BSK_hDFCGF_MIG: BioMAP Diversity Plus: hDFCGF Assay for Monokine induced gamma interferon (MIG) Biomarker Activity (AID 2283063); details: primary human foreskin fibroblasts; actives raise or lower the signal
Procedure, shortened: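 ELISA read-out of MIG from primary human dermal fibroblasts 24 h post-dosing. Gain or loss of signal fitted bidirectionally, DMSO as baseline.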

[2] = read-out: Matrix Metallopeptidase 1 (MMP1), MMP1 (gene 4312); assay: BSK_hDFCGF_MMP1: BioMAP Diversity Plus: hDFCGF Assay for Matrix Metallopeptidase 1 (MMP1) Biomarker Activity (AID 2283064); details: primary human foreskin fibroblasts; actives raise or lower the signal
Procedure, shortened: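 ELISA read-out of MMP1 from human foreskin fibroblasts (primary skin cells), 24 h post-dose. Gain or loss of signal was fitted bidirectionally versus DMSO negative control; cytotoxicity was checked by SRB in parallel cultures.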

[3] = read-out: Vascular cell adhesion molecule 1 (VCAM1), VCAM1 (gene 7412); assay: BSK_hDFCGF_VCAM1: BioMAP Diversity Plus: hDFCGF Assay for Vascular cell adhesion molecule 1 (VCAM1) Biomarker Activity (AID 2283065); details: primary human foreskin fibroblasts; actives raise or lower the signal;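 for AC50: VCAM-1 protein level quantified by ELISA after 24 h chemical exposure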
Procedure, shortened: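 Primary human foreskin fibroblasts (hDFCGF system) were dosed with chemical and VCAM-1 was measured by ELISA 24 h later. Bidirectional curve fitting used DMSO as negative control and activity baseline.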

[4] = read-out: Plasminogen activator inhibitor-1 (PAI1), SERPINE1 (gene 5054); assay: BSK_hDFCGF_PAI1: BioMAP Diversity Plus: hDFCGF Assay for Plasminogen activator inhibitor-1 (PAI1) Biomarker Activity (AID 2283066); details: primary human foreskin fibroblasts; actives raise or lower the signal
Procedure, shortened: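 PAI-1 levels in human dermal foreskin fibroblasts were quantified by ELISA 24 h after dosing, with gain or loss analysed against DMSO. Overt cytotoxicity was checked by sulforhodamine B total-protein staining in parallel cultures.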

[5] = read-out: Intercellular Adhesion Molecule 1 (ICAM1), ICAM1 (gene 3383); assay: BSK_KF3CT_ICAM1: BioMAP Diversity Plus: KF3CT Assay for Intercellular Adhesion Molecule 1 (ICAM1) Biomarker Activity (AID 2283067); details: primary human keratinocytes with fibroblasts; actives raise or lower the signal
Procedure, shortened: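 Human keratinocyte plus foreskin fibroblast primary co-culture was exposed to chemical for 24 h. ICAM-1 was then quantified by ELISA, and the data were fit bidirectionally against DMSO as the negative control and baseline.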

[6] = BSK_KF3CT_SRB: Viability Assessment in the BioMAP Diversity Plus: KF3CT Assay (AID 2283069); details: primary human keratinocytes with fibroblasts;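 note: read 24 h after compound addition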
Procedure, shortened: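 SRB read-out at 560 nm (0.1% stain, TCA-fixed cells) gauges overt cytotoxicity in a human skin keratinocyte–fibroblast co-culture 24 h post-dosing. Signal change was fitted bidirectionally relative to DMSO control.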

[7] = read-out: Interleukin-1 alpha (IL1a), IL1A (gene 3552); assay: BSK_KF3CT_IL1a: BioMAP Diversity Plus: KF3CT Assay for Interleukin-1 alpha (IL1a) Biomarker Activity (AID 2283070); details: primary human keratinocytes with fibroblasts; actives raise or lower the signal
Procedure, shortened: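 Primary skin co-culture (keratinocytes, foreskin fibroblasts), 24 h exposure; ELISA for IL-1a; bidirectional curve fit vs DMSO.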

[8] = read-out: C-C motif chemokine 2 (Homo sapiens) (UniProt P13500); assay: BSK_KF3CT_MCP1: BioMAP Diversity Plus: KF3CT Assay for Monocyte Chemoattractant Protein 1 (MCP1/CCL2) Biomarker Activity (AID 2283073); details: primary human keratinocytes with fibroblasts; actives raise or lower the signal
Procedure, shortened: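 Human keratinocyte plus foreskin fibroblast primary co-culture exposed to chemical for 24 h. MCP-1 levels measured by ELISA. Bidirectional curve fitting relative to DMSO negative control as baseline.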

[9] = read-out: Matrix Metallopeptidase 9 (MMP9), MMP9 (gene 4318); assay: BSK_KF3CT_MMP9: BioMAP Diversity Plus: KF3CT Assay for Matrix Metallopeptidase 9 (MMP9) Biomarker Activity (AID 2283074); details: primary human keratinocytes with fibroblasts; actives raise or lower the signal;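 for AC50: MMP9 protein level quantified by ELISA in the co-culture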
Procedure, shortened: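 ELISA read-out of MMP-9 at 24 h post-dosing in a co-culture of human skin keratinocytes and foreskin fibroblasts. Gain or loss of signal was fitted in both directions against DMSO.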

[10] = read-out: urokinase plasminogen activator (uPA), PLAU (gene 5328); assay: BSK_KF3CT_uPA: BioMAP Diversity Plus: KF3CT Assay for urokinase plasminogen activator (uPA) Biomarker Activity (AID 2283075); details: primary human keratinocytes with fibroblasts; actives raise or lower the signal
Procedure, shortened: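 Skin co-culture (keratinocytes + foreskin fibroblasts), human primary; 24 h post-dose; uPA by ELISA; gain/loss fit vs DMSO baseline.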

[11] = read-out: CD40, CD40 (gene 958); assay: BSK_LPS_CD40: BioMAP Diversity Plus: LPS Assay for CD40 Biomarker Activity (AID 2283076); details: primary human HUVEC with PBMC; actives raise or lower the signal
Procedure, shortened: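 Primary human umbilical vein endothelial cells co-cultured with peripheral blood mononuclear cells, LPS-stimulated, were dosed with chemical and read 24 h later. CD40 levels were measured by ELISA and fitted bidirectionally against DMSO as negative control and baseline.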

[12] = read-out: E-selectin (Homo sapiens) (UniProt P16581); assay: BSK_LPS_Eselectin: BioMAP Diversity Plus: LPS Assay for Eselectin Biomarker Activity (AID 2283077); details: primary human HUVEC with PBMC; actives raise or lower the signal
Procedure, shortened: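 Human umbilical vein endothelial cells co-cultured with peripheral blood mononuclear cells under LPS stimulation; E-selectin measured by ELISA 24 h after chemical dosing. Activity fitted bidirectionally against DMSO as negative control and baseline.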

[13] = read-out: Interleukin-8 (IL8), CXCL8 (gene 3576); assay: BSK_LPS_IL8: BioMAP Diversity Plus: LPS Assay for Interleukin-8 (IL8) Biomarker Activity (AID 2283078); details: primary human HUVEC with PBMC; actives raise or lower the signal
Procedure, shortened: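 Human umbilical vein endothelial cells co-cultured with PBMC were stimulated with LPS; IL-8 levels were measured by ELISA 24 h after chemical dosing. Activity was fitted bidirectionally against DMSO as negative control and baseline.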

[14] = BSK_LPS_SRB: Viability Assessment in the BioMAP Diversity Plus: LPS Assay (AID 2283079); details: primary human HUVEC with PBMC;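 note: total protein by sulforhodamine B absorbance as a cytotoxicity measure; measured one day after compound addition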
Procedure, shortened: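 Human umbilical vein endothelial cells co-cultured with PBMC (LPS system) were dosed for 24 h. Total protein was stained with 0.1% sulforhodamine B after 10% TCA fixation, read at 560 nm, and fitted bidirectionally against DMSO baseline.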

[15] = read-out: Interleukin-1 alpha (IL1a), IL1A (gene 3552); assay: BSK_LPS_IL1a: BioMAP Diversity Plus: LPS Assay for Interleukin-1 alpha (IL1a) Biomarker Activity (AID 2283080); details: primary human HUVEC with PBMC; actives raise or lower the signal
Procedure, shortened: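 Human umbilical vein endothelial cells co-cultured with peripheral blood mononuclear cells were LPS-stimulated and exposed to test chemicals for 24 h. IL-1 alpha was quantified by ELISA, with bidirectional curve fitting against DMSO as the negative control and baseline.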

[16] = read-out: Monocyte Chemoattractant Protein-1 (MCP1), CCL2 (gene 6347); assay: BSK_LPS_MCP1: BioMAP Diversity Plus: LPS Assay for Monocyte Chemoattractant Protein-1 (MCP1) Biomarker Activity (AID 2283081); details: primary human HUVEC with PBMC; actives raise or lower the signal;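 for AC50: co-culture stimulated with LPS; secreted MCP-1 protein quantified by ELISA in culture supernatant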
Procedure, shortened: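 HUVEC plus PBMC co-culture (human primary cells, LPS system) exposed to test chemical for 24 h; MCP-1 measured by ELISA. Bidirectional curve fitting against DMSO baseline; parallel SRB total-protein staining flags overt cytotoxicity.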

[17] = BSK_LPS_PGE2: BioMAP Diversity Plus: LPS Assay for Prostaglandin E2 (PGE2) Biomarker Activity (AID 2283082); details: primary human HUVEC with PBMC; actives raise or lower the signal;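 for AC50: secreted prostaglandin E2 measured by ELISA in LPS-stimulated co-culture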
Procedure, shortened: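 PGE2 release measured by ELISA in an LPS-activated co-culture of human umbilical vein endothelial cells and peripheral blood mononuclear cells, read at 24 h post-dosing. DMSO served as baseline for bidirectional curve fitting.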

[18] = read-out: Interferon-gamma inducible Protein 10 (IP10), CXCL10 (gene 3627); assay: BSK_KF3CT_IP10: BioMAP Diversity Plus: KF3CT Assay for Interferon-gamma inducible Protein 10 (IP10) Biomarker Activity (AID 2283068); details: primary human keratinocytes with fibroblasts; actives raise or lower the signal
Procedure, shortened: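 KF3CT co-culture (keratinocytes + foreskin fibroblasts), 24 h compound, IP-10 by ELISA; bidirectional fit vs DMSO baseline.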

[19] = read-out: Transforming growth factor beta 1 (TGFb1), TGFB1 (gene 7040); assay: BSK_KF3CT_TGFb1: BioMAP Diversity Plus: KF3CT Assay for Transforming growth factor beta 1 (TGFb1) Biomarker Activity (AID 2283072); details: primary human keratinocytes with fibroblasts; actives raise or lower the signal
Procedure, shortened: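 ELISA quantifies TGF-b1 at 24 h post-dose in a primary human skin co-culture of keratinocytes and fibroblasts, with gain or loss judged against DMSO. Parallel SRB total-protein staining flags overt cytotoxicity.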

[20] = read-out: TIMP metallopeptidase inhibitor 2 (TIMP2), TIMP2 (gene 7077); assay: BSK_KF3CT_TIMP2: BioMAP Diversity Plus: KF3CT Assay for TIMP metallopeptidase inhibitor 2 (TIMP2) Biomarker Activity (AID 2283071); details: primary human keratinocytes with fibroblasts; actives raise or lower the signal
Procedure, shortened: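 TIMP-2 measured by ELISA at 24 h in human keratinocyte/fibroblast primary co-cultures exposed to chemicals. Both increases and decreases were fitted against DMSO. Parallel cultures were stained with SRB for total protein as an overt-cytotoxicity check.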

Measured: AC50

Sequence of E-selectin (Homo sapiens) (P16581 whole entry, looked up): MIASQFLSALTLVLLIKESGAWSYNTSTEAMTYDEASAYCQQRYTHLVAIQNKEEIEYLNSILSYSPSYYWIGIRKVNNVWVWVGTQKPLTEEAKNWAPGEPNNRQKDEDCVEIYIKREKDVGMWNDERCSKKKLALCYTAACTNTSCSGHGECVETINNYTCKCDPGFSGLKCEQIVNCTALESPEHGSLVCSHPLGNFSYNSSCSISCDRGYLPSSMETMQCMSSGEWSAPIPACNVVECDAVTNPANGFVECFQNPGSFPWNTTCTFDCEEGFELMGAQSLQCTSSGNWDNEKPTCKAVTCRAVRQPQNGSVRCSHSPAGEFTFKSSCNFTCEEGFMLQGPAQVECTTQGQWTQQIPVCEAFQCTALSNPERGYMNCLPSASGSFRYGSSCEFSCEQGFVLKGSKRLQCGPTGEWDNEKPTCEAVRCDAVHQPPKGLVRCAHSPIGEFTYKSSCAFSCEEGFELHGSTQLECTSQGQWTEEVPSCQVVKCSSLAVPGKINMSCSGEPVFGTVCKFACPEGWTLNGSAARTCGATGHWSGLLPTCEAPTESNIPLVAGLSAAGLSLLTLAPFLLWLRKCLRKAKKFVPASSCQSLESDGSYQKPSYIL

CC1(C)[C@H](C(=O)O[C@H](C#N)c2cccc(Oc3ccccc3)c2)[C@@H]1/C=C(\Cl)C(F)(F)F
active: [2] 0.0141 µM | [9] 0.357 µM | [10] 0.12 µM | [13] 0.0495 µM | [15] 21.3 µM | [17] 904 nM and 862 nM
inactive: [1] | [2] | [3] | [4] | [5] | [6] | [7] | [8] | [10] | [11] | [12] | [13] | [14] | [15] | [16]

Cc1ccc(OP(=O)(Oc2ccc(C)cc2C)Oc2ccc(C)cc2C)c(C)c1
active: [2] 10.3 µM | [4] 0.445 µM | [9] 8.84 µM | [10] 20 µM | [11] 6.48 µM | [15] 5.81 µM | [16] 20 µM
not listed: [7] | [19] | [20]
inactive: all other assays above

CCN(CC)C(=O)C(Cl)=C(C)OP(=O)(OC)OC
not listed: [7] | [20]
inactive: all other assays above

O=C(O)COc1cc(Cl)c(Cl)cc1Cl
not listed: [7] | [19]
inactive: all other assays above

Cc1cc(C)cc(C)c1
not listed: [7] | [20]
inactive: all other assays above

CCCCCCCCCCCCN(C)C
not listed: [18]
inactive: all other assays above

Cc1ccccc1OP(=O)(Oc1ccccc1)Oc1ccccc1
active: [1] 20 µM | [2] 27.4 µM | [3] 5.06 µM | [20] 14.4 µM | [19] 0.016 µM | [9] 8.99 µM | [11] 15.7 µM | [12] 29.2 µM | [14] 20 µM | [15] 28.1 µM | [16] 20 µM
inactive: [4] | [5] | [18] | [6] | [8] | [10] | [13] | [17]

Cc1cc(C(C)(C)c2ccc(O)c(C)c2)ccc1O
active: [9] 15.2 µM | [11] 14.3 µM | [14] 12.5 µM | [17] 4.51 µM
not listed: [18] | [19] | [20]
inactive: all other assays above

CCOC(=O)C(SP(=S)(OC)OC)c1ccccc1 (centres undefined)
active: [3] 20 µM | [19] 20 µM
not listed: [7] | [18]
inactive: all other assays above

CCCCCCCCCCCCc1cccc(S(=O)(=O)O)c1
active: [1] 27.6 µM | [2] 28.3 µM | [3] 12 µM | [4] 9.68 µM | [5] 28.4 µM | [6] 26.5 µM | [8] 28.7 µM | [9] 18 µM | [10] 29.6 µM
inactive: [11] | [12] | [13] | [14] | [15] | [16] | [17]

O=c1oc2ccccc2c(O)c1C(CC(O)c1ccc(-c2ccc(Br)cc2)cc1)c1ccccc1 (centres undefined)
inactive: [15] | [17]
active: [1] 11.2 µM | [2] 6.12 µM | [3] 5.3 µM | [4] 5.32 µM | [5] 5.92 µM | [6] 4.99 µM | [20] 5.28 µM | [8] 10 µM | [9] 19.1 µM | [10] 5.28 µM | [11] 13 µM | [12] 14.3 µM | [13] 0.0502 µM | [14] 12.4 µM | [16] 19.1 µM

Oc1ccc(Cc2ccc(O)cc2)cc1
not listed: [7] | [18] | [20]
inactive: all other assays above

O=C(O)C1(c2ccc3c(c2)OC[C@H](Cc2ccc(-c4ccccc4)cc2)[C@H]3O)CCCC1
active: [1] 12.8 µM | [2] 7.46 µM | [3] 5.32 µM | [4] 5.07 µM | [5] 30.3 µM | [6] 25.7 µM | [7] 31.3 µM | [8] 13.6 µM | [9] 12.9 µM | [10] 28.6 µM | [11] 20 µM
inactive: [12] | [13] | [14] | [15] | [16] | [17]

CCC(C)(C#N)N=NC(C)(C#N)CC (centres undefined)
active: [4] 0.016 µM
not listed: [18] | [19] | [20]
inactive: all other assays above
